# Test results taken from PubChem BioAssay (NCI).
# About 83,000 compounds went through this panel and 20% of them were active in at least one assay; those are over-represented in the sample as a whole.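 A percent growth of 40 corresponds to 60% growth inhibition; 0 means no net growth; -100 means all cells died. Active threshold: below 10.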 A number with no mark means an inactive call. Calls of active or inactive are those of the source.
# Experiments:
# Assay in all cases: NCI-60 one-dose screen, 48 h (100 = growth as untreated, 0 = no growth, -100 = all killed)
# Details in all cases: 10 µM unless noted
# NCI-H23 lung = test system: NCI-H23 lung
# NCI-H226 lung = test system: NCI-H226 lung
# NCI-H322M lung = test system: NCI-H322M lung
# HOP-62 NSCLC = test system: HOP-62 NSCLC
# NCI-H460 lung = test system: NCI-H460 lung
# NCI-H522 lung = test system: NCI-H522 lung
# A549/ATCC NSCLC = test system: A549/ATCC NSCLC
# 786-0 renal = test system: 786-0 renal
# COLO 205 colon = test system: COLO 205 colon
# HOP-92 NSCLC = test system: HOP-92 NSCLC
SMILES,growth (NCI-H23 lung),growth (NCI-H226 lung),growth (NCI-H322M lung),growth (HOP-62 NSCLC),growth (NCI-H460 lung),growth (NCI-H522 lung),growth (A549/ATCC NSCLC),growth (786-0 renal),growth (COLO 205 colon),growth (HOP-92 NSCLC)
CC[n+]1ccc(Nc2ccc(NC(=O)c3ccc(Nc4cc[n+](CC)c5ccc([N+](=O)[O-])cc45)cc3)cc2)cc1,81.8%,92.8%,96.8%,92.8%,77%,65.7%,66.1%,101%,69.8%,
COC(=O)C(=[N+]=[N-])C(=O)c1ccc([N+](=O)[O-])o1,77.6%,,103%,89.7%,94%,-61.8% (active),65.2%,107%,23%,83.1%
O=C(c1ccccc1)c1ccc(O)c2ncccc12,19.9%,29.3%,44.6%,38.6%,13.7%,,30.2%,31.6%,104%,
CCCN(CCC)C(=O)c1ccc(C)cc1,99.3%,,111%,80%,99.8%,82.3%,93.2%,98%,,66.3%
CCCc1cc(=O)oc2c3c(c4c(c12)OC(C)(C)CC4)OC(C)[C@H](C)[C@@H]3O (stereo partly drawn),81.4%,81.1%,106%,,85.7%,57.7%,72%,86.4%,96.1%,-1.36% (active)
CCCCCCCCCCCCCCCCCC[S+](C)CC (stereo not drawn),36.3%,17.5%,,15.6%,33.6%,30.2%,42.3%,29.1%,-38% (active),
Cc1ccc2cccc(OC(=O)Nc3cccc(C(F)(F)F)c3)c2n1,37.1%,67.7%,88.7%,,27.5%,37.2%,42.7%,78.6%,62.3%,
Oc1ccc(Br)cc1Sc1cc(Br)ccc1O,9.64% (active),98.2%,92%,84.7%,,,50.6%,100%,113%,22.1%
CCCCCCCCCCCCNCCCc1ccccc1,89.2%,96.6%,91.1%,95%,83.9%,63.6%,,69.4%,-50.8% (active),
O=C(c1ccccc1)c1cc2ccccc2oc1=O,94.5%,,97.7%,88.6%,117%,95%,95.9%,102%,119%,51.3%
S=c1[nH]c2cc(Cl)ccc2s1,105%,91.4%,94.4%,98.1%,118%,,108%,107%,92.9%,
CSc1nc(C)c(C(=O)CCN2CCN(c3ccccn3)CC2)s1,106%,107%,107%,,106%,-64.2% (active),102%,101%,,
O=C1C=CC(O)=CC1=P(c1ccccc1)(c1ccccc1)c1ccccc1,94.6%,88.8%,83.3%,99.7%,73.6%,81.8%,,87.9%,105%,
Nc1ccc(C(=O)/C=C/c2ccccc2)cc1,96.5%,105%,90.8%,,100%,80.8%,91.5%,86.2%,119%,88.3%
CCCCCCCCCCCC(=O)OC(C)C(=O)NCCCC (stereo not drawn),97.3%,,91.7%,94%,105%,104%,98.8%,101%,109%,98.1%
CCOC(=O)C1=C(C(=O)c2ccccc2)C(c2cccc([N+](=O)[O-])c2)C(C(=O)c2ccccc2)=C(C(=O)OCC)N1,86.3%,,94.1%,93%,98.8%,83.5%,95.3%,93.9%,114%,85.6%
O=[N+]([O-])c1ccc2c(c1)Cc1ccccc1-2,99.9%,108%,106%,94.8%,99.9%,,94.8%,91%,116%,
CC(=O)OC1CC2CCC1(C)C2(C)C (stereo not drawn),104%,103%,,,105%,,101%,111%,108%,84.1%
CC(=O)N1CC(=O)NC1=S,98.3%,,102%,97.7%,103%,92.2%,94.9%,102%,,102%

SMILES,growth (NCI-H23 lung),growth (NCI-H226 lung),growth (NCI-H322M lung),growth (HOP-62 NSCLC),growth (NCI-H460 lung),growth (NCI-H522 lung),growth (A549/ATCC NSCLC),growth (786-0 renal),growth (COLO 205 colon),growth (HOP-92 NSCLC)
NC(CS/C(Cl)=C/Cl)C(=O)O (stereo not drawn),97.6%,,73.5%,-3.21% (active),-45.9% (active),93.4%,-52.9% (active),105%,,83.3%
O=S(=O)(O)c1cnccn1,97.6%,,101%,71.6%,123%,96%,73.9%,97.8%,107%,94.2%
CCCCCCCCCCCC1N=C(N)N=C(N)N1c1cccc(Br)c1 (stereo not drawn),6.58% (active),39.1%,54.4%,-8.64% (active),-58.4% (active),,21.7%,4.98% (active),-77.3% (active),
O=C1C(=O)c2cc([N+](=O)[O-])ccc2-c2ccccc21,-71.8% (active),-98.7% (active),96.9%,-93.3% (active),16.4%,,-52.2% (active),-96.7% (active),-56.9% (active),
Oc1ccc2ccccc2c1N=Nc1ccccn1,42.6%,19.1%,47.8%,30.1%,17.4%,,53.5%,7.32% (active),15.9%,
O=C(c1ccccc1)C(O)C(Br)(CBr)c1ccccc1 (stereo not drawn),74.9%,90.2%,101%,107%,,-30.8% (active),88.5%,105%,120%,47.2%
CN(C)c1ccc(/C=C/c2nccc3ccccc23)cc1,81.9%,71.6%,,87.9%,74.3%,,85.6%,103%,91.4%,68.2%
Nc1nc(-c2ccccc2)nc(N)c1N=O,97.3%,90.4%,100%,,23.8%,-7.61% (active),66%,83.6%,,65.3%
COc1ccc(NC(=O)/C(=C/N2C(=O)/C(=C/c3ccc(OC)c(OC)c3)NC2=S)C(C)=O)cc1,64.5%,,71.1%,58.4%,65.6%,46.8%,63.8%,99.2%,107%,3.15% (active)
Cn1ccc(=Nc2ccc(NC(=O)c3ccc(N=c4ccn(C)c5ccc([N+](=O)[O-])cc45)cc3)cc2)cc1,73.8%,,104%,52.6%,98.5%,52.7%,65.5%,78.8%,56.6%,70.9%
CC(C)Nc1ccc(Nc2ccc(NC(C)C)cc2)cc1,25.9%,,84.6%,76.4%,24.7%,35.2%,40.9%,66%,25.8%,72.6%
CCC[CH2][Sn]1([CH2]CCC)[O]C2C(CO)OC(n3ccc(N)nc3=O)C2[O]1 (stereo not drawn),-42.1% (active),,33.3%,22.7%,12.1%,-78.9% (active),68.1%,-89.9% (active),-79.4% (active),-56.3% (active)
NC(=S)Nc1ccc2c(c1)Cc1ccccc1-2,83.1%,,89.2%,84.2%,94.8%,62.9%,72.5%,115%,98.2%,63.9%
CCCCCCCCCCCCN1C(C)=CS/C1=C\C=C\c1scc(C)[n+]1CCCCCCCCCCCC,10.8%,40.6%,96.8%,35.5%,,3.47% (active),16.6%,37.3%,8.86% (active),36.8%
O=C(O)c1cccc2cccc(-c3c4ccc(=O)c(O)c-4oc4c(O)c(O)ccc34)c12,89.3%,95.5%,97.2%,,100%,90.9%,96.4%,98.8%,111%,93.8%
CCCCCCCCCCCCCCCc1ccc(C(=O)C[n+]2ccccc2)cc1,-62% (active),-6.49% (active),,-99% (active),-80.6% (active),-90.2% (active),-95% (active),,-90.5% (active),
O=C(c1ccc(O)c(Br)c1)c1ccc(O)c(Br)c1,103%,,113%,102%,111%,115%,109%,107%,112%,101%
CCCCCC/C=C1\CCC(CN2CCCC2)C1=O (stereo not drawn),99.9%,95.5%,106%,,102%,93.5%,93%,77.4%,,90.5%
COc1cc(-c2ccc(-[n+]3nc(-c4ccc([N+](=O)[O-])cc4)nn3-c3ccc([N+](=O)[O-])cc3)c(OC)c2)ccc1-[n+]1nc(-c2ccc([N+](=O)[O-])cc2)nn1-c1ccc([N+](=O)[O-])cc1,26.1%,-32.5% (active),44.3%,-59.7% (active),3.02% (active),,11.8%,0.457% (active),-69% (active),

SMILES,growth (NCI-H23 lung),growth (NCI-H226 lung),growth (NCI-H322M lung),growth (HOP-62 NSCLC),growth (NCI-H460 lung),growth (NCI-H522 lung),growth (A549/ATCC NSCLC),growth (786-0 renal),growth (COLO 205 colon),growth (HOP-92 NSCLC)
Cc1nnc(N/N=C/c2ccc([N+](=O)[O-])o2)[nH]c1=O,22.6%,,16.6%,11.3%,11.3%,17.1%,28.5%,14.9%,-56.5% (active),-35.8% (active)
CCN(CC)CCNC(Cc1ccccc1)c1ccc(OCc2ccccc2)cc1 (stereo not drawn),,88.2%,,92.8%,65.1%,73.6%,69.6%,57.4%,54.2%,6.39% (active)
O=C(NOC(=O)c1ccccc1)c1ccccc1,107%,,119%,105%,97.9%,98%,120%,93.9%,117%,
Oc1ccccc1N=Cc1ccccc1,64.2%,,87.5%,99.1%,94.4%,81.1%,98.2%,,125%,102%
NNc1cccc([N+](=O)[O-])c1,,103%,89%,,108%,61.4%,96.7%,86.4%,110%,122%
CN(C)c1ccc(/C=C/c2ccnc3ccccc23)cc1,58.6%,,97.3%,61.8%,21.7%,-24% (active),24.7%,54.7%,40.6%,27.2%
C=C(C(N)=O)C(N)C(=O)O (stereo not drawn),110%,,100%,110%,108%,100%,107%,92.8%,,
COC1=CC(=O)c2c(O)c3c(c(O)c2C1=O)CC(C)(O)OC3 (stereo not drawn),-27% (active),,5.37% (active),9.06% (active),4.74% (active),14.7%,2.13% (active),34%,-61.7% (active),-16.4% (active)
Cc1onc(-c2ccccc2)c1C(=O)N/N=C/c1cc(Cl)cc(Cl)c1O,53.2%,,16%,39.3%,22.7%,28.7%,21.9%,27.4%,16.9%,49.3%
OC(Cc1cc(CC(O)(C(F)(F)F)C(F)(F)F)nc(CC(O)(C(F)(F)F)C(F)(F)F)c1)(C(F)(F)F)C(F)(F)F,-5.07% (active),,13.3%,-37.3% (active),0.458% (active),-18.6% (active),3.09% (active),1.13% (active),-92.6% (active),-27.9% (active)
COc1cccc2c1C(=O)c1c(O)c3c(c(O)c1C2=O)C[C@@](O)(C(=O)CO)C[C@@H]3OC1CC(OC(C)=O)C(OC(C)=O)C(C)O1 (stereo partly drawn),,-73.3% (active),-12.8% (active),-25.6% (active),-56.2% (active),-34% (active),-44.6% (active),-17.3% (active),-6.8% (active),-28.9% (active)
O=C(Nc1cccc(C(F)(F)F)c1)Oc1ccc(Cl)c2cccnc12,8.91% (active),,101%,76.8%,10.4%,-77.1% (active),-1.52% (active),88%,89.6%,
CC(C)c1ccc(C(=O)OC2CCCC2)cc1,100%,,99.2%,93.1%,105%,103%,117%,107%,103%,80.2%
Cc1ccc(N2C(=O)C=CC2=O)cc1,106%,,,107%,,74.8%,92%,99.1%,83.6%,82.9%
S=C1SCN(Cc2cccs2)CN1Cc1cccs1,107%,,99.4%,122%,101%,46.7%,96.8%,102%,108%,79.9%
O=[N+]([O-])/C(=C/c1ccccc1)c1ccccc1,99.4%,,106%,,102%,83%,101%,97.9%,112%,
CN(C)CCSC1=Nc2ccc(Cl)cc2C(c2ccccc2Cl)N(C)C1 (stereo not drawn),90%,,58.7%,55.9%,78.7%,71.8%,78%,65.2%,70.4%,51.4%
Nc1nc(N)c2cc(Sc3cccc(C(F)(F)F)c3)ccc2n1,40.3%,,37.1%,61.3%,14.9%,35.4%,12.7%,19.2%,-75.9% (active),
